From PubChem BioAssay (NCI)
This is part of a sample that, as a whole, favours compounds with a hit. Of some 83,000 tested, about 20% had one in any assay.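 Compound tested at a single concentration for 48 hours in 96-well plates; a percent growth value below 10 was scored as active.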 A number with no mark means an inactive call. The source made the active and inactive calls.

Experiments:
Experiment in all cases: NCI-60 one-dose screen, 48 h (100 = growth as untreated, 0 = no growth, -100 = all killed)
Conditions in all cases: 10 µM unless noted
[1] = test system: HCT-15 colon
[2] = test system: HT29 colon
[3] = test system: SNB-75 CNS
[4] = test system: SNB-19 CNS
[5] = test system: U251 CNS
[6] = test system: PC-3 prostate
[7] = test system: LOX IMVI melanoma
[8] = test system: SK-MEL-2 melanoma
[9] = test system: EKVX NSCLC
[10] = test system: UO-31 renal
[11] = test system: TK-10 renal
[12] = test system: ACHN renal
[13] = test system: CAKI-1 renal
[14] = test system: A498 renal
[15] = test system: CCRF-CEM leukemia
[16] = test system: MOLT-4 leukemia
[17] = test system: SK-MEL-5 melanoma
[18] = test system: UACC-62 melanoma
[19] = test system: SK-MEL-28 melanoma
[20] = test system: SN12C renal

Structure (SMILES) | growth [1] | growth [2] | growth [3] [%] | growth [4] [%] | growth [5] | growth [6] | growth [7] | growth [8] | growth [9] [%] | growth [10] | growth [11] | growth [12] | growth [13] | growth [14] [%] | growth [15] | growth [16] | growth [17] | growth [18] [%] | growth [19] [%] | growth [20] [%]
CCOc1ccc(-n2nc(C(=O)Nc3cc(OC)c(OC)c(OC)c3)nc2-c2cc(OC)c(OC)c(OC)c2)cc1 | 82.1% | 84.6% | 65.6 | 82.1 | 85.1% | 70.2% | 89% | 85.6% | 96.1 | 52.6% | 104% | 85.7% | 77.4% | 67.3 | 66.5% | 67.5% | – | – | – | –
COc1ccc(-c2nc(SCC(=O)Nc3ccc(C(=O)/C=C/c4ccc(Cl)cc4)cc3)[nH]c(=O)c2C#N)cc1 | 97.9% | 103% | 85.2 | 39.4 | -15.3% (active) | 93.6% | -79.4% (active) | 100% | 95.7 | 89.1% | 102% | 98.9% | 82.8% | 101 | 94.2% | 84.4% | – | – | – | –
COc1ccc(CN2c3ccccc3Oc3ccccc32)cc1F | 47.4% | 11.2% | 47.9 | 67.8 | 39.5% | 64.8% | – | 10% | 60.7 | 53.3% | 74.2% | 81% | 59.3% | 54.3 | 66.7% | 42% | – | – | – | –
CC/C=C\C/C=C\C[C@H]1C/C=C2/C(=O)C=C[C@@H]2C/C=C\CCC(=O)O1 | 0.621% (active) | -40.5% (active) | 64 | 28 | -23.2% (active) | 2.76% (active) | -59.7% (active) | -56.9% (active) | 31.4 | -49.7% (active) | 7.69% (active) | -78.9% (active) | 14.5% | 20.7 | -5.47% (active) | 2.83% (active) | – | – | – | –
NCCNc1nc(Nc2ccc(-c3nc4ccccc4[nH]3)cc2)c2cn[nH]c2n1 | 101% | 62.7% | 71.7 | 66.5 | -55.4% (active) | 74% | -17.8% (active) | 75% | 88.9 | 76.7% | 105% | 91.9% | 91.5% | 115 | -3.49% (active) | 8.24% (active) | – | – | – | –
C/C1=C\CC[C@@]2(C)O[C@H]2[C@H]2OC(=O)C(CN3CCN(CC4C(=O)O[C@H]5[C@H]4CC/C(C)=C/CC[C@@]4(C)O[C@@H]54)CC3)[C@@H]2CC1 (some centres undefined) | 95% | 104% | 85.4 | 99.2 | 94% | 92% | 93.7% | 107% | 96.8 | 96.7% | 89.7% | 87.1% | 94% | – | 58% | 84.3% | – | – | – | –
CC(=O)OC[C@H]1O[C@H](OC(C)=O)[C@H](NC(=O)/C=C/CCl)[C@@H](OC(C)=O)[C@@H]1OC(C)=O | 99.1% | 54.3% | 71.3 | 86.8 | 45.1% | 70.4% | 68.8% | 66.6% | 94.9 | 103% | 75% | 77.1% | 101% | 104 | 24.6% | 81.9% | – | – | – | –
Cc1ccc(NC(=O)/C=C/c2ccccc2)c(C(N)=O)c1 | 33.6% | 14.1% | 11.3 | 40.5 | 28.8% | – | 51.2% | 67% | 64.1 | 46.7% | 92.9% | 57.7% | 6.55% (active) | 53.8 | 7.23% (active) | – | 6.05% (active) | 44.2 | 33.1 | 53.1
C=C1C(=O)O[C@H]2[C@H]1CC/C(COC(=O)NCCc1ccc(OC)c(OC)c1)=C\CC[C@@]1(C)O[C@@H]21 | 61.7% | 32.8% | 61.2 | 90.1 | 76.8% | 78.8% | 75% | 83% | 71.5 | 43% | 36% | 8.5% (active) | 45.2% | 81.3 | -8.78% (active) | 43.6% | – | – | – | –
CC(C)(CCCN=C(N)Nc1ccc(Cl)cc1)c1ccc(F)cc1 | 67.1% | 12.7% | 60.7 | 67.4 | 65.5% | 52.9% | – | 94.6% | 71.7 | 58.5% | 72.4% | 67.4% | 74.7% | 77.6 | 53.7% | 37.7% | – | – | – | –
CC(O)CN1CC(O)=C(c2nc3ccccc3s2)C1=N (centres undefined) | 158% | 104% | 99.3 | 96.5 | 157% | – | 211% | 95.1% | 108 | 90.3% | 131% | 228% | 101% | 116 | 97.4% | – | 105% | 102 | 131 | 103
Cn1cc(-c2nonc2-c2cn(C)c3ccc(F)cc23)c2cc(F)ccc21 | 30.8% | 12.3% | 53.8 | 60.1 | 45.2% | – | 57.9% | 30.5% | 67.9 | 68.6% | 85.9% | 70.3% | 42% | 54.2 | 33.6% | – | 51.4% | 50.6 | 69 | 61.6
COc1ccc(CN2c3ccccc3Oc3ccccc32)cc1O | 28.1% | 72.7% | 27.4 | 34.9 | 24% | 31.4% | 39.5% | -6.69% (active) | 35 | 32.5% | 64.4% | 36.1% | 39.4% | 106 | 12.5% | 24.9% | – | – | – | –
COc1cc2c(cc1O)CC[C@@H]1[C@@H]2CC[C@]2(C)[C@@H](OCCN(C)C)CC[C@@H]12 | 34% | 3.38% (active) | 17.8 | 52.4 | 27.4% | 45.4% | 52.5% | 25.8% | 65.2 | 72.3% | 85.1% | 57.9% | 75.3% | 40.3 | – | 33.9% | – | – | – | –
C=C1C(=O)O[C@H]2[C@H]1CC/C(C=Nc1ccc(C(F)(F)F)cc1N)=C\CC[C@@]1(C)O[C@@H]21 | 2.23% (active) | 1.96% (active) | 41.1 | 44 | 14.6% | 14.2% | -48.9% (active) | -18.3% (active) | 31.2 | 30.3% | 1.36% (active) | -38% (active) | 15.5% | 46.8 | -5.78% (active) | -3.3% (active) | – | – | – | –
COc1ccc(CN2c3ccccc3Sc3ccccc32)cc1O | 33.1% | 8.73% (active) | 26.6 | 33 | 18.5% | 26.1% | 43.1% | 8.98% (active) | 36.7 | 24.4% | 58.3% | 41.7% | 36.2% | – | 8.29% (active) | 18.4% | – | – | – | –
COc1ccc2c(c1)C(=O)/C(=C/c1cccnc1)CC2 | 92.8% | 92.5% | 91.6 | 88.7 | 86.7% | 101% | 88.5% | 97.7% | 96.5 | 92.3% | 97.7% | 88.5% | 90.8% | 100 | 68% | 82.4% | – | – | – | –
O=C1c2c(O)cc(O)cc2-c2c(-c3ccc(O)cc3)oc3cc(O)cc1c23 | 57.5% | 88.8% | 26.4 | 44.8 | 25.5% | 50.5% | 17.9% | 72.3% | 62.2 | 12.7% | 63.4% | 9.27% (active) | 33% | 62.5 | 6.03% (active) | 1.37% (active) | – | – | – | –
